Pf growth 48h – Primary qHTS for delayed death inhibitors of the malarial parasite plastid, 48 hour incubation | actives 5.9% (n = 310,000) | Potency, µM (doses to about 28.7 µM), for inactives: at the top dose activity change, negative = inhibition, hits mostly inhibitors | P. falciparum luciferase growth in erythrocytes, 48 h | AID 504832, 2011; active = well fitted inhibition curve with a large enough effect; inconclusive = small, poorly fitted or top-dose-only effect, or another doubt; inactive = no such curve, though single readings can be large or run the other way; note: potency is the fitted concentration of half-maximal effect; % is set by controls: 0 for no effect and ±100 for the full control effect
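Here the parasites carry a stable luciferase gene and grow inside erythrocytes in Albumax-based RPMI medium with compound for one erythrocytic cycle. Activity is scored as loss of luminescent signal.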
NS1 inh – qHTS Assay for Inhibitors of Influenza NS1 Protein Function. AID 2326, 2010. actives 0.4% (n = 270,000). Potency, µM (top dose mostly 46.1 µM), without a hit: top-dose activity, positive = more growth; note: potency is the fitted concentration of half-maximal effect; actives are rising curves; nearly all actives have a fitted effect of over 50% in size
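A cell-based growth assay was used: compounds that relieve NS1-induced slow growth of budding yeast raise OD600. Assay medium was yeast nitrogen base with ammonium sulphate and -URA supplement, pH 6.0, with 2% galactose.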
SARS PLpro yeast – qHTS of Yeast-based Assay for SARS-CoV PLP. actives 0.19% (n = 330,000). S. cerevisiae expressing SARS-CoV PLpro, growth rescue. Potency, µM (titrated, usually from 32.9 µM), without a hit: at the highest dose activity, positive = growth rescue, most hits filed as activators. AID 485353, 2010; note: potency is the fitted concentration of half-maximal effect; 0% is about no effect; nearly all actives have a fitted effect of over 55% in size
Cycloheximide cs – Cycloheximide Counterscreen for Small Molecule Inhibitors of Shiga Toxin. max response, %. cell reporter, cycloheximide protein synthesis inhibition counterscreen. actives 12% (n = 300,000); in the data active = max response mostly above about 13%, no sharp cut-off; inactive = mostly below about 14%; note: read at 38.3 µM for the half of the compounds with a filed dose; 0% is about no effect
Shiga inhibitor – A qHTS for Small Molecule Inhibitors of Shiga Toxin | inhibition, % at 38.7 µM | actives 9.2% (n = 290,000) | Vero cells, Shiga toxin protein synthesis inhibition reporter; in the data active = inhibition mostly above about 28%, no sharp cut-off; inactive = mostly below about 43%; note: 0% is about no effect
Pf growth 96h – Primary qHTS for delayed death inhibitors of the malarial parasite plastid, 96 hour incubation. P. falciparum luciferase reporter growth, 96 h. Potency, µM (series often up to 28.7 µM), without a hit: top-dose activity change, negative = inhibition, actives largely listed as inhibitors. actives 6.9% (n = 320,000). AID 504834, 2011; active = well fitted inhibition curve with a large enough effect; inconclusive = small, poorly fitted or top-dose-only effect, or another doubt; inactive = no such curve, though single readings can be large or run the other way; note: potency is the fitted concentration of half-maximal effect; % is set by controls: 0 for no effect and ±100 for the full control effect
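96 h incubation, 37 C, 5% CO2, of luciferase-reporter P. falciparum-infected RBCs (2% hematocrit, 0.05% parasitemia final) with test compounds; endpoint luminescence.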
An asterisk follows results filed as active; ? = inconclusive; . = no result shown; [ ] = remark or other dose. Shown are actives, neighbours in structure and some others; about 21% of the full set was active somewhere. Unless noted, calls come from the whole dose curve.

SMILES | Pf growth 48h | NS1 inh | SARS PLpro yeast | Cycloheximide cs | Shiga inhibitor | Pf growth 96h
C=C(CO)C1Cc2cc(C(C)=O)ccc2O1 (stereo not given) | 30% | 5% | 0% | -1 | 8 | 17%
O=C(NC(=S)Nc1ccccc1F)c1ccc(Br)o1 | 112% | 6% | 1% | 33* | 124* | 14%
COc1ccc(NC(=O)CCCC(=O)OCC(=O)c2cccc(OC)c2)cc1 | ? | 0% | . | 8 | 3 | -12%
O=C(NC1CCN(Cc2ccccc2)CC1)c1ccccc1NS(=O)(=O)c1ccc(F)cc1 | . | . | -4% | . | . | .
COc1cccc(NC(=O)C2CCC(CNS(=O)(=O)c3cccs3)CC2)c1 (stereo not given) | 1% | . | -3% | -5 | -9 | ?
O=C(Nc1nc2ccccc2[nH]1)c1ccc(F)c(S(=O)(=O)N2CCOCC2)c1 | 71% | -3% | 8% | 50* | 44* | 92%
COc1ccc(N=C2SC(CC(=O)Nc3ccc(OC)cc3OC)C(=O)N2C)cc1 (stereo not given) | -13% | -9% | -2% | -2 | -13 | 5%
Cc1cccc(NC(=S)NC(=O)c2ccc(Br)o2)c1C | -14% | 9% | -1% | 1 | 32 | -20%
Clc1ccc(N=C2SCC3CCCCN23)cc1 (stereo not given) | 110% | -8% | -13% | 70* | 77* | 39%
Cc1ccc(C=Nc2ccc(N(C)C)cc2)o1 | ? | 3% | -10% | 24* | 109* | 0.93µM*
CN(C)c1ccc(CN(C(=O)c2cccs2)C2CCS(=O)(=O)C2)cc1 (stereo not given) | 5% | -3% | -4% | -3 | -7 | 18%
CCc1c(C)nc2[nH]nc(-c3ccccc3)n2c1=O | 37% | -12% | -2% | 15* | 16 | 17%
COc1ccccc1NS(=O)(=O)c1ccc(C)c(C(=O)NC2CCN(Cc3ccccc3)CC2)c1 | 10µM* | . | 2% | . | . | ?
Cc1ccc(NC(=S)NC(=O)c2ccc(Br)o2)c(C)c1 | 30% | 4% | 0% | 29* | 61* | 13µM*
COc1ccc(N(C(=O)CCC(=O)Nc2cc(C)on2)C(C(=O)NC2CCCC2)c2ccco2)cc1 (stereo not given) | -5% | . | 0% | -2 | 21 | ?
CNC(=O)c1sc(-c2ccccc2)nc1C | 81% | -3% | -3% | 39* | 132* | .
O=C(CN1CCCCC1CO)c1ccc(OC(F)F)cc1 (stereo not given) | -9% | . | -6% | -2 | -3 | 15%
CN(C)C(CNC(=O)c1c(F)cccc1Cl)c1ccco1 (stereo not given) | 12% | 9% | 0% | -3 | -9 | 61%
CSCCC(NC(N)=O)C(=O)Nc1ccc(F)c(Cl)c1 (stereo not given) | -14% | 1% | 0% | -2 | -3 | 46%
CN(CC(=O)NCc1ccco1)S(=O)(=O)c1ccc2c(c1)c(=O)n(C)c(=O)n2C | -14% | 0% | -1% | 12 | 13 | 3%
Cc1nc(-c2ccc(C(F)(F)F)cc2)sc1C(=O)NN | ? | 3% | 1% | 15* | 37 | -57%
CC(=O)Nc1cc(S(=O)(=O)Nc2ccccc2C)c(C)cc1C | 0% | -1% | -7% | -5 | -10 | -2%
O=C(Nc1nc2ccccc2[nH]1)c1cccc(S(=O)(=O)N2CCOCC2)c1 | 33% | -16% | -1% | 39* | 42* | 37%
CCOc1ccc2c(c1)-c1c(ssc1=S)C(C)(C)N2C(=O)c1ccco1 | 2.3µM* | 30% | 1% | -2 | -9 | 1.3µM*
CCCN1C[C@H](CSC)C[C@@H]2c3cccc4[nH]cc(c34)C[C@H]21 | ? | -3% | 3% | -3 | -10 | 10µM*
SMILES | Pf growth 48h | NS1 inh | SARS PLpro yeast | Cycloheximide cs | Shiga inhibitor | Pf growth 96h
COc1cccc2sc3ccc(NCc4ccc5c(c4)OCO5)cc3c(=O)c12 | -24% | 3% | -13% | 19* | 25 | ?
CN(C)[C@@H]1C(=O)C(C(=O)NCN2CCCC2)=C(O)[C@@]2(O)C(=O)C3=C(O)c4c(O)cccc4[C@@](C)(O)C3CC12 (stereo not given in full) | -4% | ? | ? | -2 | -6 | -6%
O=C(Nc1ccc(F)c(F)c1)c1ccc(F)c(S(=O)(=O)N2CCOCC2)c1 | ? | -1% | 6% | -5 | -14 | ?
COc1ccc2c(c1)c(/C=C/c1cc[n+](C)cc1)cn2C | 1.2µM* | -2% | 1% | -3 | -7 | 0.37µM*
O=C(NCc1nc2ccccc2[nH]1)c1cccc(S(=O)(=O)N2CCOCC2)c1 | . | -2% | -1% | -1 | -10 | -28%
C=C(C)CN(CC)C(=O)CC1C(=O)NCCN1C (stereo not given) | 11% | 0% | 0% | -1 | -19 | 5%
CCN(CC)C(=O)c1ccc2c(c1)nnn2C | 17% | 25% | 6% | -4 | -2 | 47%
CC(=O)N(C)c1ccc(NC(=O)C(Sc2ccccc2)c2ccccc2)cc1 (stereo not given) | ? | . | 0% | 18* | 43* | -27%
COc1cccc2oc3cc(C#Cc4ccccn4)ccc3c(=O)c12 | -6% | 0% | -13% | 27* | 35* | ?
Cc1ccc2c(Cl)cc(Cl)c(OCC(=O)Nc3cccc(S(=O)(=O)N(C)C)c3)c2n1 | 8% | -1% | -7% | 1 | -8 | 18%
Cc1c(N2C(=O)CS/C2=N\N=C\c2ccc(Br)cc2)c(=O)n(-c2ccccc2)n1C | 4% | 8% | 4% | -2 | -17 | 8%
CN(C)S(=O)(=O)c1ccc(NC(=O)CN2CCN(C(c3ccccc3)c3ccccc3)CC2)cc1 | ? | 11% | 4% | -4 | -13 | ?
CC(=O)Nc1ccc(S(=O)(=O)Nc2ccc(S(=O)(=O)Nc3nccs3)cc2)cc1 | 2% | 5% | -1% | -6 | 1 | -3%
CC(=O)c1sc(-c2cccc(Cl)c2)nc1C | 70% | -5% | 3% | 20* | 49 | 87%
O=c1oc(CCCO)cc2ccc(C#CC3(O)CCCCC3)cc12 | 42% | . | 6% | . | . | ?
O=C(COc1ccc(S(=O)(=O)NC2CCCCC2)cc1Cl)Nc1ccc2c(c1)OCO2 | . | -2% | -13% | -2 | 7 | 10µM*
FC(F)Oc1ccc(N=C2SCC3CCCCN23)cc1 (stereo not given) | 79% | -9% | 1% | 53* | 131* | 184%
Cc1ccc2c(Cl)cc(Cl)c(OCC(=O)NC(C)(C)C)c2n1 | 12µM* | . | -1% | -2 | -2 | ?
Cc1ccc(C(C(=O)NC2CCCC2)N(C(=O)CCC(=O)Nc2cc(C)on2)c2ccccc2)cc1 (stereo not given) | -13% | 1% | -12% | -1 | -7 | -2%
Cc1ccc(N2Cc3ccccc3OC(C)C2=O)cc1 (stereo not given) | . | -3% | 10% | -5 | -18 | 9.3µM*
CCN(C(=O)c1ccc(S(=O)(=O)N2CCOCC2)cc1)C1CCS(=O)(=O)C1 (stereo not given) | -2% | . | . | . | . | 2%

From PubChem BioAssay
